PubChem BioAssay (NCATS)
Where “and” joins values, the source holds several entries; their conditions need not be identical. Equal values may be shown once. Results filed as inconclusive are left out. Calls of active or inactive are those of the source. Unless noted, the call rests on the fitted dose curve; in most records, active means well fitted curve in the direction sought with a large enough effect; inconclusive means small, poorly fitted or top-dose-only effect, or another doubt; inactive means no such curve, though single readings can be large; an effect the other way counts as inactive or inconclusive.

How the values were obtained:
[1] = qHTS assay for small molecule agonists of the antioxidant response element (ARE) signaling pathway (AID 651741; active means well fitted activation curve with a large enough effect in the signal ratio; the % refers to the signal ratio; further: % of control where 0% means no effect)
Summary of the method: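 Beta-lactamase reporter under ARE control in HepG2 cells, 2,000 per well, was induced by 16 h compound treatment at 37 C. Read-out was fluorescence from LiveBLAzer B/G FRET substrate after 2 h at room temperature.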

[2] = qHTS assay for small molecule activators of the p53 signaling pathway (AID 651743; active means well fitted activation curve with a large enough effect in the signal ratio, not every such curve was filed as active; the % refers to the signal ratio; further: series mostly up to about 92 µM; % of control where 0% means no effect); settings: HCT-116 p53RE-bla, beta-lactamase FRET ratio, 16 h; stronger effect = higher value
Summary of the method: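 After 16 hours compound treatment at 37 C, HCT-116 cells stably expressing p53RE-driven beta-lactamase were loaded with LiveBLAzer B/G FRET substrate for 2 hours at room temperature. Fluorescence intensity served as the p53 activation read-out.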

[3] = molecular target: Tumor necrosis factor (Homo sapiens) (UniProt P01375); experiment: qHTS assay to identify small molecules that stimulate Tumor Necrosis Factor-alpha (TNF-alpha) secretion (AID 651757; active means well fitted curve in the direction sought with a large enough effect in the signal ratio; the % refers to the signal ratio; further: 0% is about no effect)
Summary of the method: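 Human monocytic THP-1 cells are plated, treated with compound and held at 37 C for 17 hrs. Labeled anti-TNF-alpha antibody mixture is then added; after 3 hr at room temperature, TR-FRET signal reports secreted TNF-alpha.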

[4] = qHTS assay to identify small molecules that stimulate interleukin-8 (IL-8) secretion (AID 651758; active means well fitted activation curve with a large enough effect in the signal ratio; the % refers to the signal ratio; further: 0% is about no effect)
Summary of the method: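 Secreted IL-8 measured homogeneously by TR-FRET (two labelled anti-IL-8 antibodies, 1-3 h at room temperature) after a 16 h, 37 C compound treatment of THP-1 cells at 2000 cells/well.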

[5] = molecular target: Peroxisome proliferator-activated receptor alpha (Homo sapiens) (UniProt Q07869); experiment: qHTS assay for small molecule agonists of the peroxisome proliferator-activated receptor alpha (PPARalpha) signaling pathway (AID 651778); settings: PathHunter PPARalpha complementation, chemiluminescence, 6 h; stronger effect = higher value; further: % of control where 0% means no effect
Summary of the method: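 Chemiluminescence from complemented enzyme reported PPARalpha activation in cells after 6 hr of compound treatment at 37 C. The detection reagent was incubated for 60 min at room temperature, and compounds were scored as agonists.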

[6] = molecular target: Nuclear receptor ROR-gamma (Homo sapiens) (UniProt P51449); experiment: qHTS assay for small molecule antagonists of the retinoid-related orphan receptor gamma (ROR-gamma) signaling pathway (AID 651802);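 further: CHO cells with doxycycline-induced ROR-gamma expression; series mostly up to about 92 µM; on the % scale 0 is the no-effect control and ±100 the full control effect; nearly all actives have a fitted effect of over 60% in size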
Summary of the method: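 Steps: cells dispensed; compound or DMSO transferred by pin tool; doxycycline added to induce the ROR response element-driven luciferase; plates held 16hr at 37C; ONE-Glo added and luminescence measured.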

[7] = qHTS assay for environmental chemicals that activate the Aryl hydrocarbon Receptor (AhR) signaling pathway (AID 651777); settings: 1A2-DRE human hepatoma cells, luciferase, 24 h; stronger effect = higher value; further: % of control where 0% means no effect; nearly all actives have a fitted effect of over 15% in size
Summary of the method: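 Stable CYP1A2 promoter/DRE-luciferase human hepatoma line treated 24 hr; One-Glo luminescence, 30 min RT.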

[8] = qHTS assay for small molecule disruptors of the mitochondrial membrane potential - 1 hr assay (AID 651754; calls by dose curve; further: nearly all actives have a fitted effect of over 35% in size; further: potency means the concentration at half of the fitted maximal effect)
Summary of the method: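 Loss of mitochondrial potential shifts the cationic dye from red mitochondrial aggregates to green cytoplasmic monomers. Cells (HepG2) are treated with compound for 1 hr before a 30 min dye incubation at 37C.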

[9] = qHTS assay for small molecule disruptors of the mitochondrial membrane potential - 5 hr assay (AID 651755; calls by dose curve; further: nearly all actives have a fitted effect of over 40% in size; further: potency means the concentration at half of the fitted maximal effect)
Summary of the method: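 Membrane-potential dye readout: red aggregate (540 ex/590 em) versus green monomer (490 ex/535 em) fluorescence after 30 min dye loading, following 5 hr compound exposure at 37C of overnight-plated HepG2 cells.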

[10] = qHTS for Inhibitors of Ubiquitin-specific Protease USP2a Using CHOP2 as the Reporter: K633 Counterscreen (AID 652168); further: series mostly up to about 57 µM; % of control where 0% means no effect
From the text: Homeostasis of cellular proteins is maintained through a combination of synthesis and degradation. The pathway that accounts for the majority of protein degradation is the ubiquitin-proteasomal pathway. Ubiquitin (Ub) is highly conserved in all cells and the generation of a multi-Ub chain typically targets proteins for degradation by the proteasome. However, ubiquitination is highly reversible and dynamic. Deubiquitination, the reverse process, is catalyzed through the action of enzymes referred to as isopeptidases or deubiquitinating enzymes (DUBs). This group of enzymes is collectively responsible for maintaining adequate pools of free ubiquitin and regulating the ubiquitination status of cellular proteins. The class of DUBs referred to as the ubiquitin-specific proteases (USP) family functions endoproteolytically to cleave Ub chains from a wide range of protein substrates. USP2a deubiquitinates fatty acid synthase (FASN) which has recently been identified as an emerging oncology target. To identify inhibitors of USP2a a cell-free qHTS assay was employed. To determine whether the compounds interacted with the detection system alone, the effect of compounds on the substrate of assay 2.1.3 over time was determined in a 1536-well assay. A compound that modulates the fluorescence over time would be indicative of interference with the detection system. […]

Sequence of Nuclear receptor ROR-gamma (Homo sapiens) (P51449 whole entry, looked up): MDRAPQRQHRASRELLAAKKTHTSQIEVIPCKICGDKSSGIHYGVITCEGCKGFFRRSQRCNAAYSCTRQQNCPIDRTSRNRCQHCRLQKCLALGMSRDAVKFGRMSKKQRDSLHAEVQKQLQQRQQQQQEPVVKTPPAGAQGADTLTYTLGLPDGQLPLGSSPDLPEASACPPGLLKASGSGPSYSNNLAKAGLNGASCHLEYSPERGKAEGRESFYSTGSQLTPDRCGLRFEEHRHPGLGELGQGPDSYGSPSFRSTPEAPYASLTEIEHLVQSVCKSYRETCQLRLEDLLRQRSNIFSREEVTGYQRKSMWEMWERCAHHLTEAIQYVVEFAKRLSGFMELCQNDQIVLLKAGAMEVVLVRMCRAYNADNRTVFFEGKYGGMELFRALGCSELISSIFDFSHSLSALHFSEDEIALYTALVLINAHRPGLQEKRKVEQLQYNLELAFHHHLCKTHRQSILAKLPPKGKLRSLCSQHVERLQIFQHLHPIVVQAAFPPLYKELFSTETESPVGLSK
Sequence of Tumor necrosis factor (Homo sapiens) (P01375 whole entry, looked up): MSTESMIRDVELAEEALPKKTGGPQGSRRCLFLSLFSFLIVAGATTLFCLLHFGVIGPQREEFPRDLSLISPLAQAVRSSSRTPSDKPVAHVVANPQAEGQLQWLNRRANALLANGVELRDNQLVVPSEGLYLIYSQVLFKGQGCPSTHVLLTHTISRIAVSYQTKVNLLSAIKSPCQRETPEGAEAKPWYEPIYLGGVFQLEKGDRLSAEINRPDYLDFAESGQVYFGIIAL
Sequence of Peroxisome proliferator-activated receptor alpha (Homo sapiens) (Q07869 whole entry, looked up): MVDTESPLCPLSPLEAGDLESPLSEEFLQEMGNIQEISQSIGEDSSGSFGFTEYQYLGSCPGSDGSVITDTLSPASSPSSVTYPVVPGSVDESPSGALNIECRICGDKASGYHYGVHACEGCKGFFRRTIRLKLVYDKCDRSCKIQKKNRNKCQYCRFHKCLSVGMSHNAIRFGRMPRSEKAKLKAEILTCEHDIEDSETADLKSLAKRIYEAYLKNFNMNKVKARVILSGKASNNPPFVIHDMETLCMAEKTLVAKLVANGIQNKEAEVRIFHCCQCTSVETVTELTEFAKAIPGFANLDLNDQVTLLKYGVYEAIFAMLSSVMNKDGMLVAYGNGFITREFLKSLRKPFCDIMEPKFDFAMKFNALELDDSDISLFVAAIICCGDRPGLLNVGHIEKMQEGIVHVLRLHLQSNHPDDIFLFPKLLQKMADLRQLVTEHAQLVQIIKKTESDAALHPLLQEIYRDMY

NCCNCCNCCN
inactive: Potency [1] | activation [2] -2.15% | outcome [3] | outcome [4] | max response [5] -1.93% | Potency [6]

CCCCC(CC)COC(=O)c1ccccc1O (stereo not drawn)
inactive: activation [2] 0.46% | activation [7] -0.423% | max response [5] 0.691%

O=C1NS(=O)(=O)c2ccccc21
inactive: max response [5] 0.552%

C[C@]12C[C@H](O)[C@H]3[C@@H](CCC4=CC(=O)CC[C@@]43C)[C@@H]1CC[C@@H]2C(=O)CO
inactive: Potency [1] | activation [2] -3.81% and -1.82% | outcome [3] | activation [7] -0.656% and -0.0877% | max response [5] -1.77% and -2.82%

Cc1cc2nc3c(=O)[nH]c(=O)nc-3n(C[C@H](O)[C@H](O)[C@H](O)CO)c2cc1C
active: Potency [8] 5.96 µM | Potency [9] 7.5 µM
inactive: activation [2] -9.36% | max response [5] 3.79% | Potency [6]

CCCc1c(OCCCCc2nn[nH]n2)ccc(C(C)=O)c1O
inactive: activation [2] 16.1% | max response [5] 11.9%

CC12CCC(CC1)C(C)(C)O2
inactive: Potency [1] | activation [2] -1.89% | outcome [3] | activation [7] -0.144% | max response [5] -0.195% | Potency [6]

CN(C)CCOC(C)(c1ccccc1)c1ccccn1 (stereo not drawn)
inactive: Potency [1] | activation [2] 2.16% | activation [7] -1.5% | max response [5] -0.887%

CCCCCCCCCCCCOS(=O)(=O)O
inactive: Potency [1] | Potency [8] | Potency [9] | outcome [3] | outcome [4] | activation [7] 1.08% [middle of 4 runs] | max response [5] 11.8% and 23.9% and 3.99% | Potency [6]

Nc1ccc(S(=O)(=O)Nc2nccs2)cc1
inactive: Potency [1] | activation [2] -5.45% | outcome [3] | activation [7] -0.168% | max response [5] -1.3% | outcome [10]

CC(O)CN(CCN(CC(C)O)CC(C)O)CC(C)O (stereo not drawn)
inactive: activation [2] -6.2% | activation [7] 0.546% | max response [5] -1.89%

O=C1c2c(O)cccc2Cc2cccc(O)c21
inactive: Potency [1] | activation [2] -1.03% | outcome [3] | outcome [4] | activation [7] -0.232% | max response [5] -2.77%

CN(C)CCC=C1c2ccccc2CCc2ccccc21
inactive: Potency [1] | activation [2] -8.64% and -6.53% | outcome [3] | activation [7] -1.66% and 0.429% | max response [5] -4.24% and -3.42%

CC(CN1c2ccccc2Sc2ccccc21)N(C)C (stereo not drawn)
inactive: activation [2] -4.88% | activation [7] -0.788% | max response [5] -2.77%
